AI-2 QS modul – modulators of Vibrio harveyi AI-2 quorum sensing system. Vibrio harveyi JMH597 AI-2 luminescence/OD600 ratio, 9 h; stronger effect = lower value; strain lacks LuxN and CqsS sensors; 0 = neutral-control median. activity change, % at 7.5 µM. 300,000 tested, 0.4% active. AID 2094; in the data active = activity change below about -75%, passing the limit was not always enough; inconclusive = no clear call, values can overlap the other calls;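 note: luminescence divided by OD600 gain over 9 h not by final OD600 alone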
Statin myotox sup – suppressors of simvastatin-induced myotoxicity in C2C12 myotubes; ATP luminescence, 48 h; scaled: DMSO 0, geranylgeraniol control 100; rescue of ATP level, % at 7.49 µM; 330,000 tested, 0.78% active; AID 602340;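 active = mean ATP rescue above about 67%, or every replicate alone reaching that limit, limit read from the data, passing the limit was not always enough; inconclusive = no clear call, values can overlap the other calls; inactive = mean under the limit and some replicate under it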;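 note: myotubes were challenged with 10 µM simvastatin during compound exposure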
HIF act – HIF pathway transcriptional activation. activation, % at 7.5 µM (by protocol). U2OS HRE-luciferase reporter, luminescence; normalized: DMSO 0%, desferrioxamine 100%. AID 1910. 300,000 tested, 0.32% active;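 active = mean activation of at least 10% of the iron chelator positive control signal, with at least half of replicates also reaching 10%; inconclusive = mean and replicate majority disagree about reaching 10%; inactive = mean and most replicates under 10%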
PGC1a acetyl inh – lowers PGC1a acetylation signal in U2OS cells. inhibition, % at 15.6 µM. AID 651687. AlphaScreen anti-acetyl-lysine; with virally co-expressed GCN5 acetyltransferase. 350,000 tested, 0.17% active;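 active = every replicate shows inhibition of at least 40%; inconclusive = mean inhibition at least 40% but some replicate below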;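 note: 0% = neutral control wells and 100% = positive control wells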
Rce1 inhib – inhibitors of yeast Ras-converting enzyme; Q03530; yeast membranes, quenched prenylated peptide cleavage fluorescence; calls only; 290,000 tested, 0.27% active;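 active = fall in fluorescence gain of 50% or more versus controls, with final raw signal at or below 3038400; inconclusive = same 50% fall but final raw signal above 3038400; inactive = fall in fluorescence gain under 50%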;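 note: plate controls were neutral control wells for no effect and wells lacking membranes for full effect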
Target sequence (Q03530 whole entry, looked up): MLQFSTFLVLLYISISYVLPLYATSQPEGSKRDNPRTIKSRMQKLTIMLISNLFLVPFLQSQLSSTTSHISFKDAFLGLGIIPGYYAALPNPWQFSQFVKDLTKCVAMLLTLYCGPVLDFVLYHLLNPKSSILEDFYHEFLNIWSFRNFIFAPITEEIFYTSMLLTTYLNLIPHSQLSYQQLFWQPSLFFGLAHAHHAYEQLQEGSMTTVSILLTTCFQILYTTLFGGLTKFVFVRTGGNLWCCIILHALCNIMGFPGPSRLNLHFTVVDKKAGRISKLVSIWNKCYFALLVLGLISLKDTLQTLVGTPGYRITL
JMH597 growth rt – retest Vibrio harveyi JMH597 growth inhibition | shares compounds with AI-2 QS modul | OD600 absorbance, 9 h; lacks LuxN and CqsS sensors | growth inhibition, % at 7.5 µM | 750 tested, 1% active;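 active = every replicate shows growth inhibition above 50%; inconclusive = at least half, but not all, replicates pass that cutoff; inactive = fewer than half of replicates pass it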
BB721 lum counter – retest counter-screen: lowers luminescence of constitutive-QS Vibrio harveyi BB721; shares compounds with AI-2 QS modul; 750 tested, 95% active; 9 h; inhibition, % at 7.5 µM;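 active = inhibition above about 80% in every replicate, not just on average, limit read from the data; inconclusive = at least half of replicates past the limit, but not all; inactive = fewer than half of replicates past the limit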
BB721 growth – retest Vibrio harveyi BB721 growth inhibition | shares compounds with AI-2 QS modul | OD600 absorbance, 9 h | growth inhibition, % at 7.5 µM | 750 tested, 3% active | AID 2728;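 active = every replicate shows growth inhibition above 50%; inconclusive = at least half but not all replicates above 50% inhibition; inactive = under half of replicates above 50% inhibition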
JMH597 AI-2 mod – Vibrio harveyi AI-2 signaling luminescence modulation – JMH597 strain, confirmation. Vibrio harveyi JMH597 AI-2 quorum sensing luminescence, 9 h; luxN and CqsS knockout, AI-2 only. inhibition, % at 7.5 µM. shares compounds with AI-2 QS modul. 750 tested, 97% active;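 active = every replicate shows more than 75% inhibition of signal versus neutral control wells; inconclusive = half to three quarters of replicates exceed 75% inhibition; inactive = fewer than half of replicates exceed 75% inhibition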
* hit, by the source's call; i = inactive; ? = inconclusive; . = not tested or not shown; + = active, no number. Compounds with a hit are over-represented: about 1.3% of the library has one in this group of screens.

SMILES | AI-2 QS modul | Statin myotox sup | HIF act | PGC1a acetyl inh | Rce1 inhib | JMH597 growth rt | BB721 lum counter | BB721 growth | JMH597 AI-2 mod
COC(=O)c1cc(OC)c(OC)cc1NC(=O)c1ccc(Br)o1 | ? | 5 | 0 | -8 | i | -18 | -2 | -19 | 1
O=S(=O)(c1ccc(F)cc1)N1CC[C@@H]2[C@@H](CO)Nc3ccc(-c4ccc(F)cc4)cc3[C@@H]21 | . | 3 | . | 11 | . | . | . | . | .
Nc1nc(-c2ccc(Oc3ccccc3)cc2)cs1 | -95* | 26 | 1 | . | i | -32 | 96* | -94 | 98*
O=C(NCc1ccccc1)[C@H]1[C@H](CO)[C@H]2Cn3c(ccc(-c4cccnc4)c3=O)[C@H]2N1Cc1cocn1 | . | -12 | . | . | . | . | . | . | .
CCc1cccc(OCC(=O)Nc2ccc(S(=O)(=O)N3CCCC3)cc2)c1 | -90* | . | -1 | 3 | i | 43 | 97* | ? | 98*
O=C(Nc1ccc(F)cc1)N1CCCCN2[C@H](CO)[C@@H](c3ccc(C4=CCCCC4)cc3)[C@H]2C1 | . | . | . | 3 | . | . | . | . | .
CCCC1(c2ccccc2)NC(=O)N(CC(=O)NCc2ccc(OC)cc2)C1=O (configuration not stated) | -86* | 22 | 0 | -5 | i | -18 | 86* | -4 | 91*
C[C@H](CO)N1C[C@H](C)[C@@H](CN(C)C(=O)Nc2cccc3ccccc23)Oc2ccc(NC(=O)C3CCCCC3)cc2CC1=O | . | -30 | . | -2 | . | . | . | . | .
Cc1cc(C(=O)Nn2cnc3ccccc3c2=O)ccc1[N+](=O)[O-] | -86* | . | 0 | 9 | i | 24 | 95* | 11 | 97*
C[C@@H]1CN([C@@H](C)CO)C(=O)c2cc(NC(=O)Cn3cnnn3)ccc2O[C@@H]1CN(C)C(=O)Nc1ccccc1 | . | . | . | 7 | . | . | . | . | .
CC(C)(C)c1ccc(OCC(=O)NN2Cc3ccccc3C2=N)cc1 | -89* | . | 0 | -29 | i | 12 | ? | -8 | 88*
COCC(=O)N1CC2(C1)[C@H](c1ccc(-c3ccccc3)cc1)[C@@H](CO)N2C(C)=O | . | . | . | 2 | . | . | . | . | .
CCc1nn(CC(=O)Nc2ccc(Br)c(C)c2)c(=N)s1 | -95* | 5 | -1 | 0 | i | 29 | 99* | 6 | 99*
Nc1nc(SCC(=O)Nc2ccc(Oc3ccccc3)cc2)n[nH]1 | -90* | 3 | -1 | -10 | i | 23 | 95* | 19 | 97*
COCC(=O)N1[C@H](CO)[C@H](c2ccccc2)C12CN(C(=O)Nc1ccccc1F)C2 | . | . | . | 1 | . | . | . | . | .
CCCSc1nsc(NC(=O)c2cccnc2OCC)n1 | -95* | . | 1 | 6 | i | 69 | 100* | -25 | 100*
CCCNC(=O)N[C@H]1CC[C@H](CC(=O)NC2CCCCC2)O[C@@H]1CO | . | -1 | . | -13 | . | . | . | . | .
COc1cccc(/C=N/NC(=O)CSc2nnc(C)n2-c2ccccc2)c1O | 6 | 26 | 1 | 5 | i | . | . | . | .
CCCCCCOc1ccc(N2C(=O)CC(SCCN)C2=O)cc1 (configuration not stated) | -85* | 16 | -1 | 5 | i | 28 | 88* | 6 | 96*
COc1ccc(NC(=O)NCCN2CCc3ccccc3C2)cc1 | 16 | . | 0 | 0 | i | . | . | . | .
Cc1ccc(C(=O)CCC(=O)Nc2cccc(C)c2)cc1 | -89* | -6 | -7 | -9 | i | 39 | 96* | 27 | 97*
Cc1ccc(OCc2nc(-c3cccnc3)no2)cc1C | -94* | . | 1 | . | i | 2 | 98* | 3 | 99*
CCCN=C1CC(C)(C)CC(=O)/C1=C(/O)CCC | 2 | 6 | 0 | -1 | i | . | . | . | .
Fc1ccc(OCc2cc(-c3ccccc3)no2)cc1 | -95* | 5 | 4 | -5 | i | 31 | 98* | 33 | 98*
CCOC(=O)c1sc(NC(=O)COC(=O)c2ccco2)nc1C | -89* | . | 0 | -18 | i | 10 | 97* | -5 | 98*
SMILES | AI-2 QS modul | Statin myotox sup | HIF act | PGC1a acetyl inh | Rce1 inhib | JMH597 growth rt | BB721 lum counter | BB721 growth | JMH597 AI-2 mod
CCOC(=O)C1=C(C)N=c2s/c(=C/c3ccc(OCC(=O)O)cc3)c(=O)n2C1c1cc(OC)c(OC)c(OC)c1 (configuration not stated) | 12 | -1 | -1 | 3 | i | . | . | . | .
O=C(NC1CCCCC1)C(c1ccc2ncccc2c1)N(Cc1ccc(F)cc1)C(=O)c1ccc2c(c1)OCCO2 (configuration not stated) | 27 | 2 | . | -9 | i | . | . | . | .
O=C(C[C@@H]1C[C@@H]2c3cc(NC(=O)c4ccc5c(c4)OCO5)ccc3O[C@@H]2[C@@H](CO)O1)NCc1cccc(F)c1 | . | 19 | . | -12 | . | . | . | . | .
COc1ccccc1CNC(=O)C[C@H]1CC[C@H]2[C@@H](COC[C@H](O)CN2Cc2cccc(-c3ccncc3)c2)O1 | . | 16 | . | -2 | . | . | . | . | .
OCCNCCNCc1ccc(-c2ccccc2)cc1 | 15 | . | 0 | . | i | . | . | . | .
C[C@@H]1CN([C@@H](C)CO)C(=O)Cc2cc(NC(=O)Nc3cccc4ccccc34)ccc2O[C@@H]1CN(C)S(=O)(=O)c1ccccc1 | . | 61 | . | -15 | . | . | . | . | .
NS(=O)(=O)c1ccc(CNC(=O)/C=C/c2ccccc2[N+](=O)[O-])cc1 | 14 | . | 0 | . | i | . | . | . | .
CCCCc1ccc(NC(=O)CSc2nc3ncccc3[nH]2)cc1 | -88* | 9 | . | . | i | 3 | 93* | 7 | 96*
O=C(Nc1csc([N+](=O)[O-])c1)Nc1c(Cl)cccc1Cl | -7 | . | -1 | -5 | i | . | . | . | .
CC(C)(C)c1ccc(/C=C/C(=O)N2CCCCC2)cc1 | -86* | . | 0 | . | i | 12 | 94* | 13 | 97*
CCc1ccc(NC(=O)CSc2nc3ccsc3c(=O)n2CCC(=O)O)cc1 | 38 | 1 | 1 | -3 | i | . | . | . | .
CC(C)CC#Cc1cnc2c(c1)C(=O)N([C@H](C)CO)C[C@H](C)[C@H](CN(C)Cc1ccc3c(c1)OCO3)O2 | . | 35 | . | 4 | . | . | . | . | .
C[C@@H]1CN([C@H](C)CO)C(=O)Cc2cc(NS(C)(=O)=O)ccc2O[C@H]1CN(C)S(=O)(=O)c1cn(C)cn1 | . | -42 | . | 2 | . | . | . | . | .
CC(=O)Nc1ccc(C(=O)OCc2ccc(Br)cc2)cc1 | -89* | . | 0 | . | i | 10 | 96* | ? | 95*
Cc1ccc(-c2cc[n+](Cc3ccccc3)cc2)cc1 | 17 | . | . | 4 | i | . | . | . | .
Cc1ccc(Oc2ccc(NC(=O)c3ccco3)cc2)cc1 | -97* | -8 | 1 | -18 | . | 43 | 100* | ? | 100*
CCc1ccc(NC(=O)COc2ccc(Br)cn2)cc1 | -84* | -1 | 1 | . | i | -16 | 95* | 1 | 96*
COc1cc(NC(=O)Cn2nnc(-c3ccccc3N)n2)cc(OC)c1 | -89* | -30 | 0 | -1 | i | 20 | 98* | 19 | 98*
NC(=S)Nc1cc(Cl)cc(Cl)c1 | -82* | . | 0 | -3 | i | -12 | 65 | -22 | ?
